This assay in a line: NCI Yeast Anticancer Drug Screen. Data for the wt1 strain (AID 149).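 Also: 0% = growth of vehicle-treated wt1 cultures.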 Conditions: S. cerevisiae wt1 strain (SPY 50644) growth inhibition, active compounds read high. How it is done:
Growth inhibition of yeast strains with defined genetic alterations is measured as a screen for potential anti-cancer activity. Selected strains with alterations in DNA damage repair or cell cycle control were exposed to compounds and growth inhibition was measured relative to vehicle treated controls. The strain used in this assay is wt1

This is part of a sample that, as a whole, favours compounds with a hit. Of some 79,000 tested, about 15% had one in any assay. Unmarked numbers belong to inactive results. Active and inactive are the calls of the source. Rule as the data show it: active = growth inhibition above about 70%; inactive = the rest.

Regarding `CC(=O)ON1C(=O)c2cccc3cccc(c23)C1=O`, the growth inhibition runs as follows: (at 1.2 µM) 6%; (at 3.7 µM) 17%; (at 11.0 µM) 76% (active); (at 33.0 µM) 96% (active); (at 100.0 µM) 97% (active).

For `Cc1c(C(Cc2ccccc2N(C)C(=O)/C=C\C(=O)O)c2c[nH]c3ccccc23)c2ccccc2n1C` (stereo not given), the growth inhibition by setting is: (at 1.2 µM) -3%; (at 3.7 µM) -6%; (at 11.0 µM) -7%; (at 33.0 µM) 0%; (at 100.0 µM) 40%.

With `O=Nc1c(NO)ccc2nn(-c3ccccc3)nc12`, the growth inhibition (at 1.2 µM) was 12%; the growth inhibition (at 3.7 µM) is 27%; the growth inhibition (at 11.0 µM) was 96% (active); the growth inhibition (at 33.0 µM) was 98% (active); the growth inhibition (at 100.0 µM) is 96% (active).

Take `NC(=S)N/N=C\c1nccc2ccccc12`: the growth inhibition by setting is: (at 1.2 µM) -6%; (at 3.7 µM) -7%; (at 11.0 µM) 16%; (at 33.0 µM) 76% (active); (at 100.0 µM) 99% (active).

As for `O=C(Cc1csc2[n+]1C(=O)/C(=C/c1ccc(Cl)cc1)S2)Nc1ccccc1`, the growth inhibition is -84% (at 1.2 µM); -1% (at 3.7 µM); 0% (at 11.0 µM); 16% (at 33.0 µM); 60% (at 100.0 µM).

Turning to `Clc1cccc(C(Nc2nncs2)Nc2nncs2)c1Cl`, the growth inhibition was -2% (at 1.2 µM); -1% (at 3.7 µM); 0% (at 11.0 µM); 11% (at 33.0 µM); 34% (at 100.0 µM).

Turning to `N#CN1C2CCC1CC(=O)C2`, the growth inhibition by setting is: (at 1.2 µM) -25%; (at 3.7 µM) -37%; (at 11.0 µM) -46%; (at 33.0 µM) -53%; (at 100.0 µM) -35%.

As for `CCOC(=O)[C@H]1Nc2ccccc2C2c3ccccc3CC21` (stereo not given in full), the growth inhibition (at 1.2 µM) is -9%; the growth inhibition (at 3.7 µM) was -2%; the growth inhibition (at 11.0 µM) is 0%; the growth inhibition (at 33.0 µM) is 26%; the growth inhibition (at 100.0 µM) is 54%.

The values are drawn from PubChem BioAssay (NCI).
